Experimental data as given in the supplement of paper PMC13380429.

Each compound was assayed on Vero E6 infected with SARS-CoV-2 (assay: SARS-CoV-2 infection rate relative to infected DMSO; higher = more infection, active = 60 or less). Conditions: 24 h.

Row | SMILES | SARS-CoV-2 infection rate
1 | Cc1nc(-c2ccc(OCC(C)C)c(C#N)c2)sc1C(=O)O [febuxostat] (10 µM) | 118% (inactive)
2 | CC(=O)NC1CCSC1=O (centres undefined) [citiolone] (10 µM) | 107% (inactive)
3 | CC(CNC1CCCCC1)OC(=O)c1ccccc1 (centres undefined) [hexylcaine] (10 µM) | 112% (inactive)
4 | Cn1ncc(Cl)c1-c1cc(C(=O)N[C@H](CN)Cc2ccc(F)c(F)c2)oc1Cl [uprosertib] (10 µM) | 96.5% (inactive)
5 | CC(C)(O)CC(=O)NCCn1ccc2ncnc(Nc3ccc(Oc4cccc(C(F)(F)F)c4)c(Cl)c3)c21 (10 µM) | 114% (inactive)
6 | CNC(=O)c1ccccc1Sc1ccc2c(/C=C/c3ccccn3)n[nH]c2c1 [axitinib] (10 µM) | 80.5% (inactive)
7 | CC(=O)NC[C@H]1CN(c2ccc(-c3ccc(CNCc4cnn[nH]4)cc3)c(F)c2)C(=O)O1 [radezolid] (10 µM) | 110% (inactive)
8 | O=C1OC2(c3ccccc31)c1cc(I)c(O)c(I)c1Oc1c2cc(I)c(O)c1I [erythrosine] (0.833333 µM) | 116% (inactive)
9 | CC(C)C[C@@H](NC(=O)[C@H](Cc1ccccc1)NC(=O)CNC(=O)[C@@H](C)NC(=O)[C@@H](N)Cc1ccc(O)cc1)C(=O)O (10 µM) | 97% (inactive)
10 | CNc1nc(C)nc(N[C@H]2CCC[C@@H](C(=O)NCc3ccc(C#N)cc3C(F)(F)F)C2)n1 (10 µM) | 104% (inactive)
11 | COC1=C2C[C@@H](C)C[C@H](OC)[C@H](O)[C@@H](C)/C=C(\C)[C@H](OC(N)=O)[C@@H](OC)/C=C\C=C(/C)C(=O)NC(=CC1=O)C2=O [geldanamycin] (0.833333 µM) | 98.5% (inactive)
12 | OC(CCN1CCCCC1)(c1ccccc1)C1CCCCC1 (centres undefined) [trihexyphenidyl] (10 µM) | 92% (inactive)
13 | C=CCNc1c(O)cc2c(O)c1C[C@@H](C)C[C@H](OC)[C@H](O)[C@@H](C)/C=C(\C)[C@H](OC(N)=O)[C@@H](OC)/C=C\C=C(/C)C(=O)N2 [retaspimycin] (10 µM) | 108% (inactive)
14 | C[C@]12C=CC(=O)C=C1CC[C@@H]1[C@@H]2CC[C@]2(C)OC(=O)CC[C@@H]12 [Testolactone] (10 µM) | 80.5% (inactive)
15 | CCOCOC[C@H](C[C@H](C)C(=O)NO)NC(=O)c1ccc(Oc2ccccc2)cc1 (10 µM) | 98.5% (inactive)
16 | CCS(=O)(=O)N(C)[C@H]1c2cc(C#N)ccc2OC(C)(C)[C@@H]1O [chromanol-293B-(-)-[3R,4S]] (10 µM) | 104% (inactive)
17 | CC(=O)O[C@@H]1CC[C@@]2(C)[C@@H](CC[C@]3(C)[C@@H]2C(=O)C=C2[C@@H]4[C@@H](C)[C@H](C)CC[C@]4(C)CC[C@]23C)[C@@]1(C)C(=O)O [acetyl-11-keto-beta-boswellic-acid] (10 µM) | 105% (inactive)
18 | CC(=O)NC1N=C(c2ccccc2)c2ccccc2NC1=O (centres undefined) (10 µM) | 105% (inactive)
19 | N[C@@H](Cc1ccc(Cl)cc1)C(=O)O (racemic) [fenclonine-(+/-)] (10 µM) | 109% (inactive)
20 | CN(C)CC/C=C1/c2ccccc2Sc2ccc(Cl)cc21 [chlorprothixene] (10 µM) | 68.5% (inactive)

Row | SMILES | SARS-CoV-2 infection rate
21 | Nc1nc(NCCc2ccc(O)cc2)nc2nc(-c3ccco3)nn12 (10 µM) | 111% (inactive)
22 | O=c1cc(-c2ccccc2)oc2cc(O)c(O)c(O)c12 [baicalein] (10 µM) | 85% (inactive)
23 | COc1cccc(OCCCN)c1-c1cc(Nc2cnc(C#N)cn2)n[nH]1 (10 µM) | 103% (inactive)
24 | COc1cc(C(=O)N2CCOCC2)cc(OC)c1OC [trimetozine] (10 µM) | 113% (inactive)
25 | CC(CCc1ccccc1)NCC(O)c1ccc(O)c(C(N)=O)c1 (centres undefined) [labetalol] (10 µM) | 114% (inactive)
26 | Nc1nc2c(cnn2CCc2ccccc2)c2nc(-c3ccco3)nn12 (10 µM) | 112% (inactive)
27 | Clc1cccc(Cl)c1NC1=NCCN1 [clonidine] (10 µM) | 100% (inactive)
28 | O=C(NCCNCC(O)COc1ccc(O)cc1)N1CCOCC1 (centres undefined) [xamoterol] (10 µM) | 110% (inactive)
29 | CN(C)CCN(Cc1ccccc1)c1ccccn1 [tripelennamine] (10 µM) | 110% (inactive)
30 | CCc1ccc(OCc2ccccc2C(=O)Nc2ccc3nc(C)cc(N)c3c2)cc1 (0.833333 µM) | 89% (inactive)
31 | C[C@H](Nc1cc(-c2cnn(C)c2)cc(Nc2cnccn2)n1)c1ccc(F)cc1 (0.833333 µM) | 114% (inactive)
32 | COc1cccc(NC(=O)/C=C/c2ccc(Cl)cc2)c1 (10 µM) | 99.5% (inactive)
33 | COc1ccc([C@@H]2CC(=O)c3c(O)cc(O[C@@H]4O[C@H](CO)[C@@H](O)[C@H](O)[C@H]4O[C@@H]4O[C@@H](C)[C@H](O)[C@@H](O)[C@H]4O)cc3O2)cc1O [neohesperidin] (10 µM) | 112% (inactive)
34 | CN1C(CCl)Nc2cc(Cl)c(S(N)(=O)=O)cc2S1(=O)=O (centres undefined) [methyclothiazide] (10 µM) | 104% (inactive)
35 | O=C1C(=Cc2cccnc2)C(=O)c2ccccc21 (10 µM) | 99% (inactive)
36 | NC(=O)c1cnccn1 [pyrazinamide] (10 µM) | 110% (inactive)
37 | CCN(CC)C(=O)Nc1ccc(OCC(O)CNC(C)(C)C)c(C(C)=O)c1 (centres undefined) [celiprolol] (10 µM) | 96.5% (inactive)
38 | CN(C)C(=O)Nc1cccc(-c2ccc(N(C)C)cc2)c1 [atglistatin] (10 µM) | 98% (inactive)
39 | FC(F)(F)c1cc(CO[C@H]2CCCN[C@H]2c2ccccc2)cc(C(F)(F)F)c1 (10 µM) | 16% (active)
